MenB inh = blocks the Mycobacterium tuberculosis MenB enzyme | P9WNP5 | MenB enzyme assay, absorbance read-out | inhibition, % (no concentration beside the values) | 100,000 tested, 0.43% active; in the data active = inhibition above about 21%, passing the limit was not always enough
MbtI inh = blocks the Mycobacterium tuberculosis siderophore enzyme MbtI | 100,000 tested, 0.89% active | inhibition, % (concentration not given with the values) | purified MbtI enzyme, fluorescence intensity read-out | AID 493033; in the data active = inhibition mostly above about 56%, no sharp cut-off; inactive = mostly below about 77%
Target sequence (P9WFX0 whole entry, looked up): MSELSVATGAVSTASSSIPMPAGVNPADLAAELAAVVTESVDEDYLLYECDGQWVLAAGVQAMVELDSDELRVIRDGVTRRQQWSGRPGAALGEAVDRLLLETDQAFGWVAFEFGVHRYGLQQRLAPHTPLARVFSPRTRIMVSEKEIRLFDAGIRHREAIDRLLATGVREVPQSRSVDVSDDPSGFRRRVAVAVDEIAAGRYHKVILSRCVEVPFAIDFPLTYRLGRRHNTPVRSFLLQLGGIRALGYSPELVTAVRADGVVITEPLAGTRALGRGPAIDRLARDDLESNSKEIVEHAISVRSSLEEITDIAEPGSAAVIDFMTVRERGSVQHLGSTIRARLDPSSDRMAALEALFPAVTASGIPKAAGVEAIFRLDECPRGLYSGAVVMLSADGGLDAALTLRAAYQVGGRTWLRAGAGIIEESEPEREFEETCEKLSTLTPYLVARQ
PV pol inh = inhibitors of poliovirus RNA polymerase binding and polymerization | P03300 | poliovirus polymerase elongation, fluorescence polarization; stronger effect = lower value | % elongation, % (compound at 16.7 µg/mL) | 150,000 tested, 0.66% active | AID 588519; in the data active = % elongation below about 90%
* hit, by the source's call; nt = no result shown. Rows were chosen to be rich in hits. Some 1.5% of all compounds tested hit in one or more screens of this group.

SMILES | MenB inh | MbtI inh | PV pol inh
N#Cc1sc(=S)n(-c2ccccc2)c1N | nt | 16.1 | nt
CCC(C)n1c(=O)[nH]c2c1c(=O)n(C)c(=O)n2C (stereo not given) | nt | -3.8 | nt
Cc1cccc(N2C(=O)CC(Sc3ncn[nH]3)C2=O)c1 (stereo not given) | 10.2 | 99.3* | 97.0
CCOc1cc(S(=O)(=O)NCCc2ccc(OC)c(OC)c2)c(OCC)cc1-n1cnnn1 | 44.3* | -17.9 | 103.0
CCOc1ccc(N2C(=O)CC(Sc3nccc(C)n3)C2=O)cc1 (stereo not given) | -9.9 | 31.9 | 104.0
CCOC(=O)c1c(-c2cccs2)csc1NC(=O)CSc1ccccn1 | -26.7 | 10.6 | 110.0
Cc1ccc2nc3sc(C(=O)O)c(N)c3cc2c1 | -41.0 | 46.5 | 103.0
Cc1ccc(S(=O)(=O)Nc2ccc(O)c(Sc3ncn[nH]3)c2)cc1 | nt | -7.6 | nt
Nn1c(SCCOc2ccccc2)nnc1-c1ccccc1 | -29.6 | 34.2 | 79.0*
O=C(CS(=O)(=O)c1ccccc1)Nc1ccccn1 | 8.9 | 21.4 | 100.0
CSc1nnc(C2CCCN(CC(=O)NCc3cccs3)C2)n1C (stereo not given) | -12.2 | -8.5 | 103.0
C1CCN(c2nc(N3CCCC3)nc(N3CCNCC3)n2)C1 | 32.8* | -21.6 | 100.0
Cc1ccc(-c2csc(-n3sc4ccccc4c3=O)n2)cc1 | nt | 86.8* | 99.0
CCn1c(NNS(=O)(=O)c2ccccc2F)nc2ccccc2c1=O | -8.1 | 46.4 | 108.0
O=C(NCc1nc(-c2ccccc2F)no1)c1ccc2c(c1)OCO2 | -7.3 | -12.3 | 103.0
Cn1c(=O)[nH]c2nnc(-c3ccccn3)nc2c1=O | -52.3 | 13.1 | 89.0*
O=C(Nc1cccc(N2C(=O)C=CC2=O)c1)c1cccs1 | -66.9 | 83.2 | 104.0
O=C(Cc1ccc2c(c1)OCCO2)NCc1ccco1 | 7.2 | 28.0 | nt
O=C(NCc1ccccc1)c1ccco1 | -18.0 | -18.1 | 103.0
c1ccc2sc(SN3CCOCC3)nc2c1 | -2.9 | 84.3* | 104.0
CCc1nc2ccccc2c(C(=O)Nc2cccc(Cl)c2)c1C | -9.9 | nt | 104.0
COC(=O)c1c(NC(=S)NCc2ccco2)sc2c1CCC(C)C2 (stereo not given) | -18.1 | -3.5 | 101.0
Cc1cc(C)n2c(Nc3ccccc3)c(-c3ccccc3)nc2n1 | nt | nt | 106.0
CCc1nc2ccc(NC(C)=O)cc2c(=O)n1Cc1ccccc1 | -18.2 | 3.8 | 104.0
O=C(CN1CCCN(Cc2ccccc2)S1(=O)=O)N1CCCCCC1 | 1.9 | 1.4 | 100.0
SMILES | MenB inh | MbtI inh | PV pol inh
O=C(COC(=O)c1c(F)cccc1F)c1cccc(Cl)c1 | nt | -9.5 | 102.0
O=c1cc(CN2CCC(Cc3ccccc3)CC2)c2ccc(O)cc2o1 | -38.2 | -51.4 | 105.0
NS(=O)(=O)c1ccc(-n2cccc2C=C2C(=O)NC(=S)NC2=O)cc1 | -5.7 | 97.0* | 100.0
Cc1ccccc1C(=O)NN1C(=O)c2ccccc2C1=O | 32.7* | -0.7 | 101.0
CN(C)CCN(Cc1ccco1)C(=O)c1c2c(nc3ccccc13)C(=O)N(C1CCCCC1)C2 | -6.4 | 3.1 | 100.0
CCn1c(C)nc2cc(OC)ccc21 | nt | 5.8 | 102.0
CC(C)c1nnc(SCC(=O)Nc2ccc(Cl)cc2)n1N | 2.7 | 89.2* | 104.0
O=C(CN1C(=O)c2cccnc2Sc2ccccc21)Nc1cc(F)ccc1F | nt | nt | 108.0
CCc1cccc(CC)c1N=C=S | -0.2 | 12.8 | 104.0
CC(C)Cn1cc(NC(=O)NCc2ccccc2Cl)c2ccccc2c1=O | nt | nt | 41.0*
Clc1ccc(CNc2ncnc3[nH]ncc23)c(Cl)c1 | -9.4 | -217.0 | 105.0
O=C(CSc1nc2ccccc2s1)NNc1ncnc2c1cnn2Cc1ccccc1 | 6.4 | 56.2* | 100.0
COc1cc(/C=C2/C(=O)NN(c3ccc(Cl)cc3)C2=O)ccc1OC(=O)c1ccco1 | -42.0 | 98.8* | 101.0
COc1ccc(NC(=O)C(C)n2nnc3sc(-c4ccccc4)cc3c2=O)cc1Cl (stereo not given) | nt | nt | 76.0*
O=C1C2C3c4ccccc4C(c4ccccc43)C2C(=O)N1CCN1CCCCC1 (stereo not given) | 9.4 | 5.6 | 100.0
C1CCC2(CC1)C1=C(CCCC1)Nc1nnnn12 | 32.3* | 1.4 | 100.0
CCN(CC)S(=O)(=O)c1ccc(NC(=O)c2noc3c2COc2ccccc2-3)cc1 | -23.8 | -11.5 | 106.0
CN(C)/C=C(\C#N)C(=O)N(C)c1ccc(F)cc1F | 6.7 | 10.4 | 104.0
O=C(Nc1ccc2[nH]c(=O)[nH]c2c1)NC1CCCCC1 | 20.5 | 3.2 | 90.0*
Cc1cc(C)c(C(=O)Nc2cccc3c(=O)[nH][nH]c(=O)c23)c(C)c1 | -7.7 | 69.4 | 98.0
COc1ccc(C(=O)Cn2c(=O)n3nc(CCn4nc(C)cc4C)nc3c3cc(OC)c(OC)cc32)cc1 | nt | nt | 112.0
Cc1c(Cl)cccc1N1C(=O)c2cccnc2C1=O | 8.1 | -4.4 | 100.0
CC(C)n1cnc2cc(NCc3ccc(Br)cc3)ccc21 | -23.9 | -9.3 | 103.0
CC(C)Cn1cc(NC(=O)NCc2cccc(Cl)c2)c2ccccc2c1=O | nt | nt | 58.0*
CC1CCc2c(sc3nc(-c4ccc(Cl)cc4)cn23)C1 (stereo not given) | 10.5 | -0.6 | 101.0
SMILES | MenB inh | MbtI inh | PV pol inh
S=c1[nH]c2ccccc2n1C1CCCCC1 | -13.8 | 97.8* | 100.0
CN1CCN(NC(=O)Cc2ccccc2Cl)CC1 | 8.5 | -15.2 | 102.0
O=C1C(c2ccncc2)=C(O)c2ccccc21 | -123.8 | 22.9 | 101.0
COC(=O)/C=C/S(=O)(=O)c1ccc2ccccc2c1 | -1.7 | 100.9* | 99.0
Cc1nc2cc(N3CCN(C)CC3)c(NC(=O)C(C)(C)C)cc2c(=O)n1Cc1ccccc1 | -16.2 | -1.5 | 103.0
CCn1c(SCc2c(F)cccc2Cl)nc2cc(S(N)(=O)=O)ccc21 | 2.3 | 4.3 | 106.0
C=C1CC23CC4C5[C@@]6(C)C[C@H](OC(=O)c7ccccc7)[C@@H](OC(C)=O)[C@@]57C2[C@H](OC(C)=O)[C@@H]1[C@H](O)[C@H]3[C@H]7N4C6 | 0.2 | -9.5 | 102.0
O=c1c2c(-c3ccccc3)csc2nc2n1CCC2 | -1.2 | nt | 106.0
Cc1cccc(N2C(=O)CC(Sc3nccc(C)n3)C2=O)c1 (stereo not given) | 3.9 | 63.2* | 101.0
COc1cccc(OCCNC(=O)c2cc(C(F)(F)F)cc(C(F)(F)F)c2)c1 | -26.3 | nt | 108.0
CC1=CC(=O)C(N(C)c2ccccc2)=CC1=O | nt | 84.6* | 103.0
N/C(=N\O)c1cccc(/C(N)=N/O)n1 | 47.3* | nt | 113.0
O=C(CSC1CCS(=O)(=O)C1)NCC(=O)c1ccccc1 (stereo not given) | -20.1 | -5.0 | 103.0
COc1ccc(C(CNS(=O)(=O)c2cccc(C(=O)O)c2)N2CCCC2)cc1 (stereo not given) | -11.0 | 11.0 | 100.0
CC1=CC(=C2C(=O)NC(=O)NC2=O)C=C(C)O1 | -150.2 | 20.5 | 96.0
COc1ccc(C2SC[C@H]3C(=O)N(c4ccccc4)C(=S)N23)cc1 (stereo not given in full) | -2.8 | 13.1 | 102.0
CC1CN(C(=S)c2ccccc2)CC(C)O1 (stereo not given) | -11.3 | 67.7* | 96.0
COc1ccc(OC)c(CNC(=O)Nc2cn(CC(C)C)c(=O)c3ccccc23)c1 | nt | nt | 25.0*
C=CCOc1nc(N2CCCCC2)nc(N2CCCCC2)n1 | -1.2 | -4.4 | 103.0
CCOc1ccc(NC(=S)NCCCn2ccnc2)cc1 | -2.1 | 11.1 | 101.0
COc1ccc(CN(C)C(=O)COc2ccccc2)cc1 | -28.2 | -8.4 | 102.0

Compound activity deposited in PubChem BioAssay by ICCB-Longwood Screening Facility, Harvard Medical School.
